Experimental data published in publication PMC7862700, “An all-to-all approach to the identification of sequence-specific readers for epigenetic DNA modifications on cytosine”.

Columns and labels:
Assay in all cases: DAPPL (digital affinity profiling via proximity ligation, sequencing); 10 mM Tris-HCl pH 7.5, 50 mM NaCl, 1 mM DTT, 4% glycerol, room temperature, 30 min; GST-TFs on glutathione beads, 16-mer random dsDNA library, 0.1% formaldehyde crosslink after washing; high values mean tight binding
Conditions in all cases: protein: recombinant; tags: N-terminal GST; dsDNA, one strand shown
[1] = target: T1, ERG (Homo sapiens, UniProt P11308 1-479)
T1 sequence: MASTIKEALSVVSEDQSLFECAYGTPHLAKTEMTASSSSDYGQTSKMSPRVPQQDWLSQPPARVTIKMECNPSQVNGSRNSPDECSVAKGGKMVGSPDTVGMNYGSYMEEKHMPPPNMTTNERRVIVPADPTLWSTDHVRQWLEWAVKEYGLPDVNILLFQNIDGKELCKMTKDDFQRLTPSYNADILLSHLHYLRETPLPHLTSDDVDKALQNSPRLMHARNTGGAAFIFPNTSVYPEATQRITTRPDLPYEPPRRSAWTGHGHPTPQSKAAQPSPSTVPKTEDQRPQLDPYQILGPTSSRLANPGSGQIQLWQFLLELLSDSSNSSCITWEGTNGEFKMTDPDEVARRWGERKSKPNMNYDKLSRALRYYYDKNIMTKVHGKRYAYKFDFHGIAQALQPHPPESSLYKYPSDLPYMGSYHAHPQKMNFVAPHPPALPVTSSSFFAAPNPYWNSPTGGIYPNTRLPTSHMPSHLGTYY
Outline: (§1)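 Pools were built from human transcription factors expressed in yeast as GST fusions, captured on glutathione beads and DNA-barcoded, along with a tag-only sample. Incubation with 200 nmole of a 16-mer random double-stranded DNA library lasted 30 min at room temperature in Tris/NaCl/DTT/glycerol buffer, and was followed by washing, 0.1% formaldehyde crosslinking, proximity ligation, PCR amplification and Illumina NextSeq500 sequencing. Binding signal is the quotient of each hexamer's read frequency for a factor and its frequency for the tag-only sample.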

[2] = target: ELF1 (Homo sapiens, UniProt P32519 1-619)
Outline: as §1

[3] = target: T2, EHF (Homo sapiens, UniProt Q9NZC4 1-300)
T2 sequence: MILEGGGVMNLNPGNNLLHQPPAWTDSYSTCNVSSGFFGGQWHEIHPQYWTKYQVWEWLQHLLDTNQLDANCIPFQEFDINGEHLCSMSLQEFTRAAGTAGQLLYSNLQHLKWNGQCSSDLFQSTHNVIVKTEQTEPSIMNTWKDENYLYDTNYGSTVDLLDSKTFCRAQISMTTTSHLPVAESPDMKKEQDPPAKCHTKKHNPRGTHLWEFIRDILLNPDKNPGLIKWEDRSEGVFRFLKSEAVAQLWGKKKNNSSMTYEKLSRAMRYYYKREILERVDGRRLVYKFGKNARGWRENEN
Outline: as §1

[4] = target: SPI1 (Homo sapiens, UniProt P17947 1-270)
Outline: as §1

[5] = target: ETV5 (Homo sapiens, UniProt P41161 1-510)
Outline: as §1

[6] = target: T3, ELK4 (Homo sapiens, UniProt P28324-2 1-405)
T3 sequence: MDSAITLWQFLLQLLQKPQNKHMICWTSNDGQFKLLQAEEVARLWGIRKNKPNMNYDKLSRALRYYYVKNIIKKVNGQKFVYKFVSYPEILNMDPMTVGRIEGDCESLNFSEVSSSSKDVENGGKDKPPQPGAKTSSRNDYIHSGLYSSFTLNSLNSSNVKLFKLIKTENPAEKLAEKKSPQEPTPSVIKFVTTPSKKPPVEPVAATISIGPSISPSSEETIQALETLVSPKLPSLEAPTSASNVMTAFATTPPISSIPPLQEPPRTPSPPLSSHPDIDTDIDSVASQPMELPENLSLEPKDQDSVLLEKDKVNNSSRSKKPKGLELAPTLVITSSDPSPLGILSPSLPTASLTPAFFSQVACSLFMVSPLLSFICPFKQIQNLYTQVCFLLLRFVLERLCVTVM
Outline: as §1

[7] = target: ETV1 (Homo sapiens, UniProt P50549 1-477)
Outline: as §1

[8] = target: T4, ERF (Homo sapiens, UniProt P50548 1-548)
T4 sequence: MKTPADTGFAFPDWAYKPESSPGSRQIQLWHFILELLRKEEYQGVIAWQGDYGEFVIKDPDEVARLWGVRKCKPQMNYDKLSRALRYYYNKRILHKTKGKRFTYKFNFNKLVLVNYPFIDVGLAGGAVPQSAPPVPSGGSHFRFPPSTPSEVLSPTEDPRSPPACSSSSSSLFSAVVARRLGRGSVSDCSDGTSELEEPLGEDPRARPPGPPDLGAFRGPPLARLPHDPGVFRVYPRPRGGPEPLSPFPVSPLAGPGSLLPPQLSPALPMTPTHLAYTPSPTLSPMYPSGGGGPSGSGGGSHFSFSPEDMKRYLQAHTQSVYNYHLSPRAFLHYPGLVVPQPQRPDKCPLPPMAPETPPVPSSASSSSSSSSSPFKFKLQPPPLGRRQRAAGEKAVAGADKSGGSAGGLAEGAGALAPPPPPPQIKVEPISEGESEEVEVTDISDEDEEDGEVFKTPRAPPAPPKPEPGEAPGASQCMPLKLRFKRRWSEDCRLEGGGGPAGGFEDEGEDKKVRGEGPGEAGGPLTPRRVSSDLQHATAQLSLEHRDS
Outline: as §1

[9] = target: T5, ETV3L (Homo sapiens, UniProt Q6ZN32 1-361)
T5 sequence: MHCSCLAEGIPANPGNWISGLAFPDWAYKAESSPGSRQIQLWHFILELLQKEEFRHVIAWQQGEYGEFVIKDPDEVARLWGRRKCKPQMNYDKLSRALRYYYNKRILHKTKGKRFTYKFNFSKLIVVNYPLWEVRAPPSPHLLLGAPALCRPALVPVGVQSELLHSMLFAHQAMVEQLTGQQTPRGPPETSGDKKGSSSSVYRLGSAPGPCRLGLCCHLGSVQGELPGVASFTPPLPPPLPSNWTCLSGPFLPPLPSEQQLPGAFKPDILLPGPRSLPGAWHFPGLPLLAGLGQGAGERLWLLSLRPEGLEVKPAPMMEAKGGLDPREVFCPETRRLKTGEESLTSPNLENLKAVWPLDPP
Outline: as §1

[10] = target: T6, ETS2 (Homo sapiens, UniProt P15036 1-469)
T6 sequence: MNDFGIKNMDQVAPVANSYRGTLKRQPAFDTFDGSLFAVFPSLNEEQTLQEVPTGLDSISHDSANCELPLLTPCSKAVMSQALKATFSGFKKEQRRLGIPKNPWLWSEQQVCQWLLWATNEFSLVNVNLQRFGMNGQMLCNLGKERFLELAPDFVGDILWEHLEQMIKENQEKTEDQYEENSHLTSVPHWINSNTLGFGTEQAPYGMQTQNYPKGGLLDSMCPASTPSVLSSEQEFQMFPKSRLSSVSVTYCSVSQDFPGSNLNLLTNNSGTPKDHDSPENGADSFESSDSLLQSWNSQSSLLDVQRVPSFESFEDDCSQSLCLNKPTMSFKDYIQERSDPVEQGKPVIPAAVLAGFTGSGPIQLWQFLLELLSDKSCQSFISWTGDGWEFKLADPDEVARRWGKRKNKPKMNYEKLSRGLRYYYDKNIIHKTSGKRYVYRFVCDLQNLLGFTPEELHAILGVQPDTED
Outline: as §1

[11] = target: T7, SPDEF (Homo sapiens, UniProt O95238 1-335)
T7 sequence: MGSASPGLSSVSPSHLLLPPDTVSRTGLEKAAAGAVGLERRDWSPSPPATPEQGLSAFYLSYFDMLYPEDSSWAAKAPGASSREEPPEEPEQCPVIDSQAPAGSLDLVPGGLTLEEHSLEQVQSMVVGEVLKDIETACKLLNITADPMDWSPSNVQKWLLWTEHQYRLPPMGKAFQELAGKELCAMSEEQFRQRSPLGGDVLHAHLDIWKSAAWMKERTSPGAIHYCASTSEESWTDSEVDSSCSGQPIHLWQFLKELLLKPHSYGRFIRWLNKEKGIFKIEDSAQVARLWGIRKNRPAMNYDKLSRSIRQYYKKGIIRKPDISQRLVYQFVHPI
Outline: as §1

[12] = target: T8, ETV7 (Homo sapiens, UniProt Q9Y603 1-341)
T8 sequence: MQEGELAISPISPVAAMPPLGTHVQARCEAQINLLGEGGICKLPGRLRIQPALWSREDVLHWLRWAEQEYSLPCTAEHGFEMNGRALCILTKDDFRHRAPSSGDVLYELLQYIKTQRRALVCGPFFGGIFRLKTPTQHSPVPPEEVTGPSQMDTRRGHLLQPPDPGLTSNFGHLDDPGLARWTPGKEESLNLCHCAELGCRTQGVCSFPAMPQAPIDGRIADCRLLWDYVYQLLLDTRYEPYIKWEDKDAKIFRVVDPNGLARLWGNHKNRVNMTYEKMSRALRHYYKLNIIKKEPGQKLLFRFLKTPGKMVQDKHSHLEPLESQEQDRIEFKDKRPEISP
Outline: as §1

[13] = target: ETV6 (Homo sapiens, UniProt P41212 1-452)
Outline: as §1

[14] = target: T9, ELK1 (Homo sapiens, UniProt P19419 1-428)
T9 sequence: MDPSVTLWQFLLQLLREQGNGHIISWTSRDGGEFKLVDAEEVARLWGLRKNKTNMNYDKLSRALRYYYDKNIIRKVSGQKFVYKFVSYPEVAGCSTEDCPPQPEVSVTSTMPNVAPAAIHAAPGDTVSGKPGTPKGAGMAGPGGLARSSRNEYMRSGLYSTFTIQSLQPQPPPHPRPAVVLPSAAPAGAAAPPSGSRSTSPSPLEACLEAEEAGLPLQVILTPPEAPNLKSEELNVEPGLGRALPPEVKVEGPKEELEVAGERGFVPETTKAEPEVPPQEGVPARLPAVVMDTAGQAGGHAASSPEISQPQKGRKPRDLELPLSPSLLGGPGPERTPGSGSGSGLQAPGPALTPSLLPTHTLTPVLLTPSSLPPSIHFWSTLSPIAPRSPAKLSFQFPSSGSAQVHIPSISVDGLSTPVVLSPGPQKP
Outline: as §1

[15] = target: T10, GABPA (Homo sapiens, UniProt Q06546 1-454)
T10 sequence: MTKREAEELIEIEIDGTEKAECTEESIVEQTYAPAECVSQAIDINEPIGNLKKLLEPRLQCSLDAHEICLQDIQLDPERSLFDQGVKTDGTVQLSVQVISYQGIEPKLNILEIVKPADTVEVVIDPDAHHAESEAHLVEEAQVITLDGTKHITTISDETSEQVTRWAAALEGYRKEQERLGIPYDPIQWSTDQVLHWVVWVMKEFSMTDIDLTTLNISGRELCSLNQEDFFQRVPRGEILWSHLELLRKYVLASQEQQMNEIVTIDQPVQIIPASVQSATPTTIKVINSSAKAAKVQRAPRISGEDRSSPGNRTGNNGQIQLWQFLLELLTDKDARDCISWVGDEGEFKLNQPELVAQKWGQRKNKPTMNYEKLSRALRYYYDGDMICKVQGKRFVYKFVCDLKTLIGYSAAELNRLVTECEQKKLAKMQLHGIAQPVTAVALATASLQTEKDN
Outline: as §1

[16] = target: SPIB (Homo sapiens, UniProt Q01892 1-262)
Outline: as §1

[17] = target: T11, ELF3 (Homo sapiens, UniProt P78545 1-371)
T11 sequence: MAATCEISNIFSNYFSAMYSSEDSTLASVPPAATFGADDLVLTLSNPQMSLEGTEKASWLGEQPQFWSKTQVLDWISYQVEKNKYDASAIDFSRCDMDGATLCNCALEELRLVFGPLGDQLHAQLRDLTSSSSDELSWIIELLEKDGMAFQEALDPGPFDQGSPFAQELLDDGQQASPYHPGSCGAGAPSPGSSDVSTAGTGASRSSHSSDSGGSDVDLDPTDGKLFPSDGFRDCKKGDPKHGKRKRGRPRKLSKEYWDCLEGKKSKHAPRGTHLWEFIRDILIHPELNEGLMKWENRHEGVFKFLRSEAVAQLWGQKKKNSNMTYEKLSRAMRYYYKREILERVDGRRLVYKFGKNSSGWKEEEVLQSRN
Outline: as §1

Sequence of ETV5 (P41161 whole entry): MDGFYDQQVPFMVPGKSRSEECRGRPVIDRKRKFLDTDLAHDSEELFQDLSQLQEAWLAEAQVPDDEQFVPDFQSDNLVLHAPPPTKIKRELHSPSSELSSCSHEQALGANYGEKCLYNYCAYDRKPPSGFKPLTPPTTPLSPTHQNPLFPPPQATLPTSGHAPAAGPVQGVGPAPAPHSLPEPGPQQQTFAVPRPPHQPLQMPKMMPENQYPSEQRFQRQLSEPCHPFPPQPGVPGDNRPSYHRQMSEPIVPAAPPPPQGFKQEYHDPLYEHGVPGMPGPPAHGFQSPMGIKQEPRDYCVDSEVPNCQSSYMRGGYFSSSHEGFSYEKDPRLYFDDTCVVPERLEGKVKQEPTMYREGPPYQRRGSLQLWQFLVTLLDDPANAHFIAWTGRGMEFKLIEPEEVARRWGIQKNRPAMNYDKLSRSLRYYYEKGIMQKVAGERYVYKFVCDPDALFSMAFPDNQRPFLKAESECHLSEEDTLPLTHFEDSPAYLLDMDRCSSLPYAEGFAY
Sequence of ETV6 (P41212 whole entry): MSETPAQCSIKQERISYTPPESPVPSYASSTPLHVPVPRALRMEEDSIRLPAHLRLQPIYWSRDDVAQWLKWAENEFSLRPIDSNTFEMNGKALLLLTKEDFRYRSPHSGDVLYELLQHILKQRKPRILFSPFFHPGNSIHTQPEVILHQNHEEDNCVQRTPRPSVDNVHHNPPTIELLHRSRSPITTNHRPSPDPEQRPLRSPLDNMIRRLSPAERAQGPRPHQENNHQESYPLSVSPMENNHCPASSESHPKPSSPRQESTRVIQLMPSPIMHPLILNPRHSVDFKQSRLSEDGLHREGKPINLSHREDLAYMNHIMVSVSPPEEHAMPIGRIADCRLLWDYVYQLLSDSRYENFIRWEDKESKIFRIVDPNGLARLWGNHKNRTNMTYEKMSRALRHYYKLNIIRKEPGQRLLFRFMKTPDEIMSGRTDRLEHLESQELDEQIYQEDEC
Sequence of ETV1 (P50549 whole entry): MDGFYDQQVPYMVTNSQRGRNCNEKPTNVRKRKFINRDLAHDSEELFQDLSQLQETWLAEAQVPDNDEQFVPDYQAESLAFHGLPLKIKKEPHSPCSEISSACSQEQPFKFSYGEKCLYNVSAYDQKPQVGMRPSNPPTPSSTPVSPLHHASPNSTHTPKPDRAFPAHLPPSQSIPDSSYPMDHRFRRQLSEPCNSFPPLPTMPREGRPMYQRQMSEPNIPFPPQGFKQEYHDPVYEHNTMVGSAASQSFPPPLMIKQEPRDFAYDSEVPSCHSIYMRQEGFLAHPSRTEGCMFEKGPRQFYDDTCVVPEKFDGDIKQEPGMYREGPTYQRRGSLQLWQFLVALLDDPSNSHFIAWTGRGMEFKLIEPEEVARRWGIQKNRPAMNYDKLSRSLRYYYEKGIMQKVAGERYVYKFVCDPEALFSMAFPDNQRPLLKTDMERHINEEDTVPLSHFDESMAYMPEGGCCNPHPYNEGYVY
Sequence of SPIB (Q01892 whole entry): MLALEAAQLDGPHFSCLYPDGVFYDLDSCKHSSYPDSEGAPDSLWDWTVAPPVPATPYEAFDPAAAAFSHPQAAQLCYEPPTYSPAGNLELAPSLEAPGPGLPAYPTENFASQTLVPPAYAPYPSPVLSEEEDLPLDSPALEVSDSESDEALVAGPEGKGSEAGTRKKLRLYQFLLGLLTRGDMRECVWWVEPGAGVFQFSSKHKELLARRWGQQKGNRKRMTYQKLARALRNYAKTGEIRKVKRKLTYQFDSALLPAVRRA
Sequence of ELF1 (P32519 whole entry): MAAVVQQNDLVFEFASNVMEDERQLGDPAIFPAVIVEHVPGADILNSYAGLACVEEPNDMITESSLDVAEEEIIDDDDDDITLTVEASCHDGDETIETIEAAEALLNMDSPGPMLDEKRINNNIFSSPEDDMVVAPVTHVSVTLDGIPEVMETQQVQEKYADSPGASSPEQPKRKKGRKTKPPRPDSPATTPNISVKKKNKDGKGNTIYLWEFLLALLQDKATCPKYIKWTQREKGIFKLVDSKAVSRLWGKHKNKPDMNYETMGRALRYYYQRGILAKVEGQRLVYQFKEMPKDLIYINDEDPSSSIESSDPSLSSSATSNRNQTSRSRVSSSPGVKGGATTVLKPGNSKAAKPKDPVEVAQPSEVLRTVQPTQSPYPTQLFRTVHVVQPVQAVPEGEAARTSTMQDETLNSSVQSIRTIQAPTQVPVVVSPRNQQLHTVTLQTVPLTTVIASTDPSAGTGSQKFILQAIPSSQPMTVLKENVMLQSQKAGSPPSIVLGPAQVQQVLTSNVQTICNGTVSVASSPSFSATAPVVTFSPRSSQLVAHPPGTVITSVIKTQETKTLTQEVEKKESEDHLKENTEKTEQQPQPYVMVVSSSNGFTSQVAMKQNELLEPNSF

| Sequence | binding signal [1] | binding signal [2] | binding signal [3] | binding signal [4] | binding signal [5] | binding signal [6] | binding signal [7] | binding signal [8] | binding signal [9] | binding signal [10] | binding signal [11] | binding signal [12] | binding signal [13] | binding signal [14] | binding signal [15] | binding signal [16] | binding signal [17] |
| --- | --- | --- | --- | --- | --- | --- | --- | --- | --- | --- | --- | --- | --- | --- | --- | --- | --- |
| TCACGG | 1.02 fold enrichment (6-mer frequency, TF over GST control) | 1.06 fold enrichment (6-mer frequency, TF over GST control) | 1.08 fold enrichment (6-mer frequency, TF over GST control) | 1.01 fold enrichment (6-mer frequency, TF over GST control) | 1.04 fold enrichment (6-mer frequency, TF over GST control) | 1.02 fold enrichment (6-mer frequency, TF over GST control) | 1.09 fold enrichment (6-mer frequency, TF over GST control) | 1.06 fold enrichment (6-mer frequency, TF over GST control) | 1.02 fold enrichment (6-mer frequency, TF over GST control) | 1.04 fold enrichment (6-mer frequency, TF over GST control) | 1.1 fold enrichment (6-mer frequency, TF over GST control) | 1.04 fold enrichment (6-mer frequency, TF over GST control) | 1.05 fold enrichment (6-mer frequency, TF over GST control) |  |  |  |  |
| TGGGAA | 1.02 fold enrichment (6-mer frequency, TF over GST control) |  | 1.04 fold enrichment (6-mer frequency, TF over GST control) | 1.21 fold enrichment (6-mer frequency, TF over GST control) | 1.04 fold enrichment (6-mer frequency, TF over GST control) |  |  | 1.04 fold enrichment (6-mer frequency, TF over GST control) |  | 1.02 fold enrichment (6-mer frequency, TF over GST control) | 1.01 fold enrichment (6-mer frequency, TF over GST control) | 1.09 fold enrichment (6-mer frequency, TF over GST control) | 1.17 fold enrichment (6-mer frequency, TF over GST control) | 1.08 fold enrichment (6-mer frequency, TF over GST control) | 1.05 fold enrichment (6-mer frequency, TF over GST control) | 1.05 fold enrichment (6-mer frequency, TF over GST control) | 1.13 fold enrichment (6-mer frequency, TF over GST control) |
